Experimental findings from PubChem BioAssay (Tox21) are described below.

Structures are written as SMILES. “And” between values parts separate entries of the source, which are not always exact repeats. Equal values may be shown once. Records with an inconclusive call do not appear. Entries that show only a call come without a potency. The source made the active and inactive calls. Calls follow the shape of the full dose curve.
Potency is read from the fitted curve at half-maximal effect.

The nature of this test: qHTS assay to identify small molecule antagonists of the sonic hedgehog signaling (Shh) pathway (AID 1259369). Also: nearly all actives have a fitted effect of over 45% in size. The following applies: NIH/3T3 Gli1-Luc reporter, Shh antagonist, luminescence 24 h; series mostly up to 92.4 µM. From the text: U.S. Tox21 Program National Center for Advancing Translational Sciences [NCATS] NIH Chemical Genomics Center [NCGC] U.S. Environmental Protection Agency [EPA] National Institutes of Environmental Health Sciences [NIEHS] National Toxicology Program [NTP] U.S. Food and Drug Administration [FDA] Tox21 Assay Overview: The sonic hedgehog (Shh) pathway is essential for normal embryonic development. Dysregulation of the Shh pathway can cause severe developmental defects in organs. Therefore chemicals that interfere with the pathway are potential developmental toxicants. A cell line designated 3T3Gli1-Luc (DMB/OARSA/CFSAN/FDA, Laurel, MD), a NIH/3T3 derived clone containing stably integrated Gli1-Luc reporter is used to detect chemical interference of the Shh pathway, by changes in the expression of the firefly Luc gene under the control of the Gli1 transcriptional response element. This cell line was used to screen Tox21 libraries for identifying and prioritizing the potential developmental toxicants that interfere Shh pathway. Conditioned medium-stimulated mode was used to screen for chemicals inhibiting Shh signaling.
Tox21 Assay Protocol Summary: 3T3 Gli1-Luc cells were dispensed at 2,000 per well in 5uL of culture medium into white solid bottom 1536-well plates (Greiner Bio-One, Monroe, NC) using a Multidrop Combi (Thermo Scientific, Waltham, MA) dispenser. The assay plates were incubated at 37 C and 5% CO2 for 4hr, and then 23nL of compounds dissolved in DMSO and positive control were transferred using a Pintool station (Wako, San Diego, CA). The compound transfer was followed by the addition of 1ul conditioned medium or assay buffer using two separate tips of Flying Reagent Dispenser (FRD, Aurora Discovery, San Diego, CA). The assay plates were incubated at 37C and 5% CO2 for 24hr. For luciferase read, 4uL of Amplite Luciferase reporter gene assay reagent (AAT Bioquest, Inc. Sunnyvale, CA) was added to each well of the assay plates using FRD and incubated at room temperature for 30min. The luminescence signal was measured using a ViewLux plate reader (Perkin Elmer, Shelton, CT).
Consider `C=C(CC)C(=O)c1ccc(OCC(=O)O)c(Cl)c1Cl`, for which the Potency is 6.68 µM (active).

As to `Cc1ccc(O)c(O)c1`, the Potency was 5.29 µM (active).

In the case of `CC(=O)[C@H]1CC[C@H]2[C@@H]3CCC4=CC(=O)CC[C@]4(C)[C@H]3CC[C@]12C`, the Potency was 9.63 µM (active) and 6.11 µM (active).

Consider `C[C@@H](O)[C@H](N)C(=O)O`, for which the activity change, negative = inhibition was 10.6% [at 19 µM] (inactive).

`Cc1cc(-n2nc3ccc(Cl)cc3n2)c(O)c(C(C)(C)C)c1`: the Potency result was “inactive”.

For the compound `CN(C)[C@@H](CCOc1cccc2ccccc12)c1ccccc1`, the Potency is 29.8 µM (active).

Consider `CCN(CC)C(=O)c1cc(S(=O)(=O)Cc2ccccc2)c(N2CCC(c3ccccc3)CC2)cc1N(CC)CCN(C)C`, for which the Potency was 6.78 µM (active).

With `NC(=O)c1cccc([N+](=O)[O-])c1`, the Potency result is “inactive”.

Take `COc1ccc(NC(=O)CC(C)=O)cc1`: the Potency result was “inactive”.

Take `CC(C)CCCCCOC(=O)CCS`: the Potency result is “inactive”.

On to `Cc1cc(=O)oc2cc(O)cc(O)c12`, for which the Potency was 21.8 µM (active).

As to `Cc1nc2n(c(=O)c1CCN1CCC(c3noc4cc(F)ccc34)CC1)CCCC2`, the Potency result was “inactive”.

Take `CCCCNS(=O)(=O)c1ccc(C)cc1`: the Potency entry is “inactive”.

As to `CCC(CC)C(C)CCOC(C)=O` (stereo not given), the Potency result was “inactive”.

Take `CN1CCC[C@@H]1CCO[C@](C)(c1ccccc1)c1ccc(Cl)cc1`: the Potency was 26.6 µM (active).

As to `CC(N=C(NC#N)Nc1ccncc1)C(C)(C)C` (stereo not given), the Potency result was “inactive”.

In the case of `CC1(C)[C@@H](O)CC[C@]2(C)[C@H]3C(=O)C=C4[C@@H]5C[C@@](C)(C(=O)O)CC[C@]5(C)CC[C@@]4(C)[C@]3(C)CC[C@@H]12`, the Potency result was “inactive”.

With `OCCN1CCN(CCCN2c3ccccc3Sc3ccc(C(F)(F)F)cc32)CC1`, the Potency result is “inactive”.

On to `COC1=C(OC)C(=O)C(CCCCCCCCCCO)=C(C)C1=O`, for which the Potency result is “inactive”.

On to `Cc1ccc(C(C)C)cc2c(C)ccc1-2`, for which the Potency result was “inactive”.

On to `CCOC(=O)c1ccc(C2CCC(NC[C@H](O)COc3ccc(O)c(NS(C)(=O)=O)c3)CC2)cc1` (stereo not given in full), for which the Potency was 10 µM (active).

Take `CC(C)CCOC(=O)/C=C/c1ccccc1`: the Potency result is “inactive”.

Take `O=C(O)c1cc(-c2ccc(F)cc2F)ccc1O`: the Potency entry is “inactive”.

For `Nc1ccc(NCCO)c([N+](=O)[O-])c1`, the Potency result is “inactive”.

As to `O[C@@H]([C@H](O)[C@H](O)CBr)[C@H](O)CBr`, the Potency result was “inactive”.

Regarding `C[Si](Cl)(c1ccccc1)c1ccccc1`, the Potency result was “inactive”.

`COc1cc(/C=C/c2ccccc2)oc(=O)c1`: the Potency entry is “inactive”.

With `CC(C)(C)NSc1nc2ccccc2s1`, the Potency entry is “inactive”.

Regarding `CCC(CC)(CC(=O)Nc1cccc(/C=C/c2nc(C3CCC3)cs2)c1)C(=O)O`, the Potency result is “inactive”.

For the compound `Cl[Si](Cl)(c1ccccc1)c1ccccc1`, the Potency entry is “inactive”.

Turning to `C=CCCC(=O)/C=C/C1C(C)=CCCC1(C)C` (stereo not given), the Potency entry is “inactive”.

Turning to `CCO[Si](OCC)(OCC)OCC`, the Potency entry is “inactive”.

For `C1CCC(SSC2CCCCC2)CC1`, the Potency result is “inactive”.

With `O=C(Nc1ccc2c(O)c(N=Nc3ccc(N=Nc4ccc(S(=O)(=O)O)cc4)cc3)c(S(=O)(=O)O)cc2c1)c1ccccc1`, the Potency entry is “inactive”.

As for `CC(=O)CC(=O)Nc1ccc(S(=O)(=O)O)cc1`, the Potency entry was “inactive”.

Consider `NC[C@H]1O[C@H](O[C@H]2[C@H](O[C@@H]3O[C@H](CO)[C@@H](O)[C@H]3O)C(O)[C@H](N)C[C@@H]2N)[C@H](N)[C@@H](O)[C@@H]1O` (stereo not given in full), for which the activity change, negative = inhibition was -6.57% [at 8.39 µM] (inactive).

For the compound `CC(C)=CCNc1ncnc2c1ncn2[C@@H]1O[C@H](CO)[C@@H](O)[C@H]1O`, the Potency is 2.98 µM (active).

For `CCCCCCCCCCCCCC[N+](C)(C)C`, the Potency was 27.3 µM (active) and 531 nM (active).

As to `Cc1c(C)c([N+](=O)[O-])c(C(C)(C)C)c([N+](=O)[O-])c1C`, the Potency result is “inactive”.

For `CCCCCCCC`, the Potency result was “inactive”.
